From PubChem BioAssay (NCI)
About 79,000 compounds went through this panel and 15% of them were active in at least one assay; those are over-represented in the sample as a whole. Unmarked numbers belong to inactive results. Calls of active or inactive are those of the source. Rule as the data show it: active = growth inhibition above about 70%; inactive = the rest.

Legend:
[1] = NCI Yeast Anticancer Drug Screen. Data for the rad50 strain (AID 155);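 also: 0% = growth of vehicle-only cultures of the same strain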; conditions: S. cerevisiae rad50 strain growth inhibition, active compounds read high
Method in brief: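 DNA repair mutant yeast, compound exposure, growth read-out; inhibition is taken relative to vehicle.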

[2] = NCI Yeast Anticancer Drug Screen. Data for the mec2-1 strain (AID 157); conditions: S. cerevisiae mec2-1 strain, active compounds read high
Method in brief: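 mec2-1 yeast strain, carrying an alteration in DNA damage repair or cell cycle control, was exposed to compounds; growth inhibition was measured relative to vehicle-treated controls.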

[3] = NCI Yeast Anticancer Drug Screen. Data for the sgs1 mgt1 strain (AID 161);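 also: 0% = growth of cultures given vehicle only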; conditions: S. cerevisiae sgs1 mgt1 strain, active compounds read high
Method in brief: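 Yeast cells carrying a defined DNA-repair defect were exposed to test compounds. Growth inhibition was measured relative to vehicle-treated controls.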

[4] = NCI Yeast Anticancer Drug Screen. Data for the cln2 rad14 strain (AID 165);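 also: 0% = growth equal to vehicle treated cultures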; conditions: S. cerevisiae cln2 rad14 strain, active compounds read high
Method in brief: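 Yeast carrying cln2 and rad14 alterations (cell cycle control and DNA damage repair) were exposed to compounds. Growth inhibition was measured against vehicle-treated controls.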

[5] = NCI Yeast Anticancer Drug Screen. Data for the bub3 strain (AID 167); conditions: S. cerevisiae bub3 mutant strain, active compounds read high
Method in brief: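 In this screen, a yeast mutant lacking normal mitotic checkpoint function is challenged with compound. Relative growth versus vehicle gives the inhibition value.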

[6] = NCI Yeast Anticancer Drug Screen. Data for the mlh1 rad18 strain (AID 175); conditions: S. cerevisiae mlh1 rad18 strain growth inhibition, active compounds read high
Method in brief: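 Growth inhibition of the yeast strain was measured after compound exposure and expressed relative to vehicle-treated controls. The strain carries defined defects in DNA damage repair.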

[7] = at 5.0 µM (retest, dose inferred, filed as 0.5)
[8] = at 50.0 µM (retest, dose inferred, filed as 5.0)

Compound: Cc1c(N)cc(I)cc1[N+](=O)[O-]
- growth inhibition [1, 7]: 2%
- growth inhibition [1, 8]: 12%
- growth inhibition ([1]; at 50.0 µM): -4.65%
- growth inhibition [2, 7]: 9%
- growth inhibition [2, 8]: 7%
- growth inhibition ([2]; at 50.0 µM): 4.2%
- growth inhibition [3, 7]: 0%
- growth inhibition [3, 8]: 63%
- growth inhibition ([3]; at 50.0 µM): 12.8%
- growth inhibition [4, 7]: 6%
- growth inhibition [4, 8]: -11%
- growth inhibition ([4]; at 50.0 µM): -32.7%
- growth inhibition [5, 7]: -8%
- growth inhibition [5, 8]: 2%
- growth inhibition ([5]; at 50.0 µM): 56.8%
- growth inhibition [6, 7]: -5%
- growth inhibition [6, 8]: 10%
- growth inhibition ([6]; at 50.0 µM): 13.8%

Compound: Cc1cc(Cl)c2c(c1)C(=N/O)/C(=C\c1ccco1)O2
- growth inhibition [1, 7]: 100% (active)
- growth inhibition [1, 8]: 99% (active)
- growth inhibition ([1]; at 50.0 µM): 88% (active)
- growth inhibition [2, 7]: 100% (active)
- growth inhibition [2, 8]: 99% (active)
- growth inhibition ([2]; at 50.0 µM): 90.3% (active)
- growth inhibition [3, 7]: 96% (active)
- growth inhibition [3, 8]: 99% (active)
- growth inhibition ([3]; at 50.0 µM): 83.5% (active)
- growth inhibition [4, 7]: 77% (active)
- growth inhibition [4, 8]: 99% (active)
- growth inhibition ([4]; at 50.0 µM): 88% (active)
- growth inhibition [5, 7]: 100% (active)
- growth inhibition [5, 8]: 99% (active)
- growth inhibition ([5]; at 50.0 µM): 89% (active)
- growth inhibition [6, 7]: 99% (active)
- growth inhibition [6, 8]: 99% (active)
- growth inhibition ([6]; at 50.0 µM): 85.2% (active)

Compound: CC1=NN(c2nc(N)nc(C(C)Sc3cc(Cl)c(C)cc3S(N)(=O)=O)n2)C(C)(C)C1 (configuration not stated)
- growth inhibition [1, 7]: 4%
- growth inhibition [1, 8]: 18%
- growth inhibition ([1]; at 50.0 µM): -51%
- growth inhibition [2, 7]: -1%
- growth inhibition [2, 8]: -24%
- growth inhibition ([2]; at 50.0 µM): -25.8%
- growth inhibition [3, 7]: 8%
- growth inhibition [3, 8]: 1%
- growth inhibition ([3]; at 50.0 µM): -10.6%
- growth inhibition [4, 7]: 29%
- growth inhibition [4, 8]: -6%
- growth inhibition ([4]; at 50.0 µM): 40.9%
- growth inhibition [5, 7]: 41%
- growth inhibition [5, 8]: 26%
- growth inhibition ([5]; at 50.0 µM): -17.1%
- growth inhibition [6, 7]: -6%
- growth inhibition [6, 8]: 0%
- growth inhibition ([6]; at 50.0 µM): 2.9%

Compound: O=C(Nc1cccc(Br)c1)Oc1cccc2cccnc12
- growth inhibition [1, 7]: 61%
- growth inhibition [1, 8]: 97% (active)
- growth inhibition ([1]; at 50.0 µM): 85.7% (active)
- growth inhibition [2, 7]: 65%
- growth inhibition [2, 8]: 99% (active)
- growth inhibition ([2]; at 50.0 µM): 89.8% (active)
- growth inhibition [3, 7]: 99% (active)
- growth inhibition [3, 8]: 99% (active)
- growth inhibition ([3]; at 50.0 µM): 85.3% (active)
- growth inhibition [4, 7]: 76% (active)
- growth inhibition [4, 8]: 99% (active)
- growth inhibition ([4]; at 50.0 µM): 81.1% (active)
- growth inhibition [5, 7]: 91% (active)
- growth inhibition [5, 8]: 73% (active)
- growth inhibition ([5]; at 50.0 µM): 87.8% (active)
- growth inhibition [6, 7]: 64%
- growth inhibition [6, 8]: 98% (active)
- growth inhibition ([6]; at 50.0 µM): 85% (active)
